# RORg inh: inhibitors of mouse ROR gamma transcriptional activity | Drosophila S2 Gal4-RORgamma UAS-luciferase reporter, 20 h | hit rate 5.4% among 310,000 | Potency, µM (series often up to 53.6 µM), for the others: at the top dose activity change, negative = inhibition, usual class: inhibitors; further: potency means the concentration at half of the fitted maximal effect; on the % scale 0 is the no-effect control and ±100 the full control effect; nearly all actives have a fitted effect of over 60% in size
# Target sequence (P51450 whole entry, looked up, the tested form may be a part): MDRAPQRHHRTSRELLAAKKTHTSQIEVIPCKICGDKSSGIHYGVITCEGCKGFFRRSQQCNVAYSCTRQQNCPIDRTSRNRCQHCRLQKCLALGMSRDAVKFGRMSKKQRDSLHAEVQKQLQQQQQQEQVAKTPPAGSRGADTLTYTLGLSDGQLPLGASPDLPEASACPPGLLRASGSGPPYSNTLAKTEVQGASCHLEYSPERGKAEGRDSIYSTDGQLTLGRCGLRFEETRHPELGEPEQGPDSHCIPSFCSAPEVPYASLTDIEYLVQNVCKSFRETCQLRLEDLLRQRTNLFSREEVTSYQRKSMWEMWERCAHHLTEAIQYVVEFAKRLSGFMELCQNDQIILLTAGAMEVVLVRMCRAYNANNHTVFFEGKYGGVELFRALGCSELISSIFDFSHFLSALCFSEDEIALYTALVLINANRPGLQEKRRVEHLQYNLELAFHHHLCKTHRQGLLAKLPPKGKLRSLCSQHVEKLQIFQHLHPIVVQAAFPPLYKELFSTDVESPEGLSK
#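 Luminescence from a UAS-regulated Photinus luciferase reporter in stably transfected Drosophila Schneider cells is measured; decreased signal marks ROR gamma inhibition. Fusion expression is induced by 700 uM copper sulfate for 20 hr.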
# IL-1B inflam inh: inflammasome signaling inhibition, IL-1 beta readout; THP-1 LPS/ATP IL-1B secretion, AlphaLISA, 16 h; hits give low values; AID 743279; hit rate 4.7% among 360,000; activity change, % at 57.5 µM; in the data active means activity change below about -50%; inconclusive means mostly about -30% to -49%; further: on the % scale 0 is the no-effect control and ±100 the full control effect
#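 THP-1 cells pretreated 1 hr with compounds (up to 57.5 uM final), then stimulated with LPS (250 ng/mL final) plus ATP (1.25 mM final); secreted IL-1B measured by AlphaLISA after 16 hr, decreased signal indicating inhibition.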
# SW480 rerep: induces DNA re-replication in SW480 colon adenocarcinoma cells | SW480 DNA re-replication, Hoechst DNA content imaging, 48 h | Potency, µM (series often up to 46.1 µM), without a hit: at the top dose re-replication activation, hits mostly activators | hit rate 1.8% among 340,000 | AID 624297; further: potency means the concentration at half of the fitted maximal effect; % of control where 0% means no effect; nearly all actives have a fitted effect of over 55% in size
#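 Per well, 250 cells were exposed to pinned compound for 48 hr. Nuclear DNA was visualised with Hoechst (40 min, 37 C) and total object intensity recorded by fluorescence scanning.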
# MCF10A rereplic: inducers of DNA re-replication in MCF 10A breast cells. MCF 10A DNA re-replication, Hoechst nuclear intensity, 48 h. Potency, µM (highest dose often 46.1 µM), inactives show top-dose activity, positive = re-replication, most hits filed as activators. hit rate 2.9% among 350,000. AID 624296; further: potency means the concentration at half of the fitted maximal effect; % of control where 0% means no effect; nearly all actives have a fitted effect of over 50% in size
# Gal4-VP16 FLuc: Gal4-VP16 reporter inhibition counter-screen; Drosophila S2 Gal4-VP16 UAS-luciferase, luminescence, 20 h; Potency, µM (highest dose often 53.6 µM), without a hit: at the top dose activity, negative = inhibition, usual class: inhibitors; hit rate 3.5% among 310,000;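 further: Gal4-VP16 expression switched on by copper sulfate through the metallothionein promoter; potency means the concentration at half of the fitted maximal effect; on the % scale 0 is the no-effect control and ±100 the full control effect; nearly all actives have a fitted effect of over 50% in size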
# Active calls of the source: *; ? = inconclusive; . = no result given; ! = a repeat was not active; [ ] = another dose, or the depositor's remark. A selection: hits, their analogues and other compounds. The true share with any hit is near 11%. Unless noted, the call rests on the fitted dose curve; in most records, active means well fitted curve in the direction sought with a large enough effect; inconclusive means small, poorly fitted or top-dose-only effect, or another doubt; inactive means no such curve, though single readings can be large; an effect the other way counts as inactive or inconclusive.
SMILES,RORg inh,IL-1B inflam inh,SW480 rerep,MCF10A rereplic,Gal4-VP16 FLuc
CC(C)C(=O)N1CCN(c2ccc(NC(=O)COc3ccccc3[N+](=O)[O-])cc2)CC1,27.5%,-90.2*,4.7%,20.6µM*,-1.6%
O=C(N/N=C\c1c(O)ccc2ccccc12)c1cncc(Br)c1,5.01µM*,204.0,?,14.6µM*,4.47µM*
COC(=O)C1CCN(C(=O)C2CC(=O)N(c3ccc(C)c(Cl)c3)C2)CC1 (configuration not stated),.,-0.7,3.5%,-3.3%,.
O=C(/C=C/Nc1ccccc1Oc1ccccc1)c1ccco1,30.5%,?,-6.5%,14.6µM*,-6.6%
CSc1c(C#N)c(N)nc2sc(C(=O)c3ccccc3)c(N)c12,34.6%,-72.8*,82.1%,?,-2.5%
Cc1ccc(NC(=O)NCCSc2ccc(C)cc2)cc1,25.2%,-7.8,-5.7%,7.2%,-6.6%
CCN(CC)C(=O)c1[nH]cnc1C(=O)N[C@@H](Cc1ccccc1)C(=O)OC(C)(C)C,10µM*,28.1,-12.8%,0.3%,?
CC(CNC(=S)Nc1cc(F)cc(F)c1)CSc1ccc(Cl)cc1 (configuration not stated),8.91µM*,-97.4*,2.4%,-0.6%,?
COc1ccc(C(=O)c2c(C)c3ccccc3n2CC(O)CNC(C)C)cc1 (configuration not stated),7.94µM*,?,-706.4%,24.3%,20µM*
Cc1ccc2oc(C(=O)Nc3nnc(CC(C)C)s3)c(C)c2c1,7.08µM*,0.0,-5.9%,2.3%,1.7%
O=C(c1cc2sccc2n1Cc1ccc(F)cc1)N1CCN(c2nc3ccccc3s2)CC1,?,-0.1,15.0%,1.5%,11.2µM*
CCN1CCN(C(=O)/C(=C/c2ccco2)NC(=O)c2ccccc2)CC1,-21.2%,42.5,-6.7%,-0.1%,10.9%
COc1ccc(-c2cc3nc(-c4ccccc4)cc(N4CCN(C(C)=O)CC4)n3n2)cc1,.,-5.0,.,.,.
CCCc1c(C(=O)N/N=C/c2ccccc2C(F)(F)F)nnn1-c1nonc1N,-8.0%,0.0,-0.8%,13.1%,-29.4%
COc1cccc(-c2nnc(SCC(=O)Nc3cc(C)on3)o2)c1,12.6µM*,-6.7,4.0%,?,-18.7%
COc1ccc(Cc2n[nH]c(=S)n2C)cc1Br,38.1%,-68.3*,1.1%,-0.8%,-7.4%
CC(C)C[C@H](NC(=O)c1[nH]cnc1C(=O)N[C@@H](Cc1ccccc1)C(=O)OCc1ccccc1)C(=O)OC(C)(C)C,5.62µM*,2.8,-12.3%[9.22 µM],-12.6%,15.8µM*
COc1ccc(COC(=O)N/N=C2/C[C@@H](O)[C@@H](O)[C@@H]3[C@@H]4C(=O)N(C[C@@H]5CCCO5)C(=O)[C@H]4CC[C@@H]23)cc1,-1.7%[10 µM],.,.,.,-2.5%[10 µM]
CC[C@H](C)[C@H](NC(=O)[C@H](Cc1ccc(O)cc1)NC(=O)[C@@H](NC(=O)[C@@H](N)CCCN=C(N)N)C(C)C)C(=O)N[C@@H](Cc1cnc[nH]1)C(=O)N1CCC[C@H]1C(=O)N[C@@H](Cc1ccccc1)C(=O)O,1.6%,.,.,.,-5.3%
CCOC(=O)COc1c(Cl)cc(C2NC(=S)NC(c3ccccc3)=C2C(C)=O)cc1OC (configuration not stated),-25.7%,-95.3*,-0.6%,-1.5%,-12.8%
Cc1ccc(NC(=O)Cn2cc([N+](=O)[O-])nc2C)cc1C,5.5%,29.6,?,3.6%,-3.6%
CCC1(c2ccc(F)cc2)NC(=O)N(CC(=O)NC2CCCCCC2)C1=O (configuration not stated),.,-8.9,3.7%,2.9%,.
COC(=O)C1=C(C(=O)OC)[C@@H]2N(Cc3ccccc3)c3ccccc3[C@@]23C[C@@H](C(=O)OC)N(C(=O)NCc2ccccc2)C3=C1,-8.4%,.,.,.,-2.7%
O=C(CNc1ccccc1F)Nc1cccc(S(=O)(=O)N2CCCCC2)c1,.,-8.3,19.7%,50.3%,.
c1ccc(-c2nc(N3CCN(c4ccccc4)CC3)nc(-n3ccnc3)n2)cc1,12.6µM*,?,?,7.31µM*,15.8µM*
SMILES,RORg inh,IL-1B inflam inh,SW480 rerep,MCF10A rereplic,Gal4-VP16 FLuc
Cc1ccc(C(=O)OC(C(=O)Nc2ccc(Cl)cc2C(F)(F)F)c2ccccc2)cc1 (configuration not stated),0.9%,14.2,-1.0%,?,-1.9%
CCCN1C(=O)C(=O)c2cc(Cl)ccc21,.,121.8,16.4µM*,20.6µM*,.
Cc1cc(O)c(C)c(O)c1/C=N/NC(=O)c1cccnc1,7.94µM*,150.7,?,-4.9%,7.94µM*
CCCCN1C2=NC(c3ccccc3)CN2c2ccccc21 (configuration not stated),.,-26.9,?,?,.
CCOc1ccc(-c2csc(NNC3=NCCCCC3)n2)cc1,?,-102.5*,3.2%,?,-9.0%
CCN1CCc2c(sc(NC(=O)c3ccc(S(=O)(=O)N4CCOCC4)cc3)c2C(=O)OC)C1,8.7%,-4.9,?,14.6µM*,-10.3%
Cc1ccc(CN2CCN(/N=C/C=C/c3ccccc3[N+](=O)[O-])CC2)cc1,36.9%,-89.1*,?,?,1.7%
CCc1nc2c(OCc3ccc(C(F)(F)F)cc3)cccn2c1N(C)C(=O)C1CC1,.,-24.7,.,.,.
CCOc1cc(CNC2CCCC2)cc(Cl)c1OCc1ccc(F)cc1,0.3%,-80.1*,?,?,-86.4%
CC1(C(=O)NS(=O)(=O)c2cccc(OC(F)F)c2)CCN1C(=O)CCc1cccs1 (configuration not stated),.,40.0,.,.,.
COc1ccc(N2C(=O)[C@@H]3[C@H](C2=O)[C@H]2C=CC=NN2[C@@H]3C(=O)Nc2ccc(Cl)cc2)cc1,14.1µM*,13.3,2.6%,16.9%,?
O=C(COc1ccccc1Br)c1ccc2c(c1)OCO2,.,-12.0,-33.6%,-6.2%,.
CCCCn1c(SCC(=O)NCCOC)nc2ccc(N3CCOCC3)cc2c1=O,?,16.6,-5.5%,10.7%,-17.3%
CC(C)(C)c1ccc(C2=CSC3=NCCN23)cc1,10µM*,?,?,?,-17.1%
CC(C)(CO)[C@H](O)C(=O)NCCCO,12.4%[16.9 µM],.,.,.,-5.7%[17 µM]
CCC(C)Sc1cc(-c2nc3ccc(Cl)cn3c2NC2CCCCC2)ccc1OC (configuration not stated),.,-73.8*!,?,?,.
Cc1ccccc1C(=O)Nc1cc(-c2cc(C(C)(C)C)oc2C)nn1C,43.5%,-59.1*,-46.8%,21.1%,6.0%
CC1CCc2c(C(=O)NCc3ccco3)csc2C1 (configuration not stated),?,-78.8*,89.3%,16.3%,12.0%
Cc1ccc(C(=O)CNc2ccc(C)cc2C)cc1,0.0%,-17.5,2.9%,7.7%,-8.8%
Cc1ccc(NC(=O)CN(C)C2CCCCC2)cc1Cl,23.2%,?,-0.8%,-0.3%,-4.8%
Cc1nn(C)c(C(=O)NNC(=S)Nc2ccc(F)cc2)c1[N+](=O)[O-],7.94µM*,0.0,?,-1.0%,?
COC(=O)CCC(C)N1CCC(Oc2ccc(C(=O)NCc3ccccn3)cc2)CC1 (configuration not stated),-13.7%,12.4,1.1%,?,-5.1%
Cc1cc(/C=C(\C#N)C(=O)Nc2ccccc2)c(C)n1-c1ccc2c(c1)OCO2,11.2%,?,3.66µM*,?,9.4%

# Assay outcomes as filed in PubChem BioAssay.
